Data on 14 compounds can be found in PubChem BioAssay.

Activity calls are given as the source filed them.

The test system of test [1] is PRMT1 (protein arginine N-methyltransferase 1). Description: PRMT1 binders on small-molecule microarrays, primary screen, biochemical, small-molecule microarray, 635 nm fluorescence (AID 1088).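 Note: binding of Prmt1 protein to compounds spotted on small-molecule microarray slides.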 The settings on record: small-molecule microarray binding, higher = more signal.
A short description of test [2]: yeast growth modulation, basal conditions, primary screen, YJM789 clinical isolate, OD600, 24 h (AID 1089).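 Note: growth of clinical yeast isolate S. cerevisiae YJM 789 seeded 1000 cells per well; test concentration not given here.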 The settings on record: S. cerevisiae YJM789 growth, higher = more signal, called active from +8 up or from −8 down.
The nature of test [3]: fission yeast growth modulation, primary screen, strain 972, OD600, 24 h, no modulator (AID 1090).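 Note: basal condition with compound alone and no growth modifier present; test concentration not given here.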 The settings on record: S. pombe 972 growth, higher = more signal, called active from +8 up or from −8 down.
Test [4] in a line: S. cerevisiae growth modulation with rapamycin, primary screen, strain BY4716, OD600, 96 h (AID 1091). Note: test concentration not given here. The settings on record: higher = more signal, called active from +8 up or from −8 down.
The target in test [5] is Torsin-1A-interacting protein 2 (Homo sapiens) (UniProt Q8NFQ8). Nature of the test: LULL1 binders on small-molecule microarray, primary screen, cell lysate, human LULL1 lysate, 635/667 nm fluorescence (AID 1092).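 Note: probe is lysate of COS7 cells overexpressing human LULL1; score merges per-feature 667 nm fluorescence with signal-to-noise.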 As to conditions: hLULL1 lysate binding, 635 nm fluorescence, higher = more signal.
A short description of test [6]: E. coli growth modulation, two-sided OD650, primary screen, E. coli filamentation project, strain DRC41, 24 h (AID 1093).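 Note: MC1000 strain lacking acrAB efflux and sulA so SOS filamentation is blocked; test concentration not given here.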 The settings on record: OD650, 24 h, higher = more signal, called active from +8 up or from −8 down.
Test [7] is described as follows: small-molecule microarray binders of probe aLefty2, primary screen, biochemical, biotinylated probe, 635/667 nm fluorescence (AID 1094).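 Note: score merges spot fluorescence near 667 nm with spot signal-to-noise ratio.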 As to conditions: higher = more signal.
In test [8] the test system is Noggin (protein binding on small-molecule microarray). Description: Noggin binders on small-molecule microarray, primary screen, biochemical, 635/667 nm fluorescence (AID 1095).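 Note: score merges 667 nm feature fluorescence with signal to noise over triplicate slides.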 As to conditions: 635 nm fluorescence, higher = more signal.
In test [9] the target is Neurogenic locus notch homolog protein 3 (Homo sapiens) (UniProt Q9UM47). Nature of the test: NOTCH3 binders on small-molecule microarray, primary screen, biochemical, 635/667 nm fluorescence (AID 1096). As to conditions: NOTCH3 binding, 635 nm fluorescence, higher = more signal.
Test [10] in a line: small-molecule microarray binders of probe aEGFR, primary screen, biochemical, biotinylated probe, 635/667 nm fluorescence (AID 1097).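 Note: probe is a biotinylated anti-EGFR antibody binding compounds printed on slides; score combines fluorescence near 667 nm and signal to noise of each spot.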 The settings on record: higher = more signal.

Torsin-1A-interacting protein 2 (Homo sapiens), sequence (Q8NFQ8 whole entry, looked up): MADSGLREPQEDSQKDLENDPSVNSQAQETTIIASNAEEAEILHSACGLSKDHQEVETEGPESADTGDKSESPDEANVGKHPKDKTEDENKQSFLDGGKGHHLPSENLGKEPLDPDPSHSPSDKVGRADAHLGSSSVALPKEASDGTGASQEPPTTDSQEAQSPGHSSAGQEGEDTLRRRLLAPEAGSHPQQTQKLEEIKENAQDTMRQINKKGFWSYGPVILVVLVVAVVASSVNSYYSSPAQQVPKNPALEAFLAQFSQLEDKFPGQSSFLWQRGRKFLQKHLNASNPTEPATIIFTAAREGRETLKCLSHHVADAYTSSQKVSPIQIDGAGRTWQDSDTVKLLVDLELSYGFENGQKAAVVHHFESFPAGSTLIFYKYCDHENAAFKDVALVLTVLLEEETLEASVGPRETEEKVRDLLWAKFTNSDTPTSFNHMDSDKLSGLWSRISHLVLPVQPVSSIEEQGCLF
Neurogenic locus notch homolog protein 3 (Homo sapiens), sequence (Q9UM47 whole entry, looked up): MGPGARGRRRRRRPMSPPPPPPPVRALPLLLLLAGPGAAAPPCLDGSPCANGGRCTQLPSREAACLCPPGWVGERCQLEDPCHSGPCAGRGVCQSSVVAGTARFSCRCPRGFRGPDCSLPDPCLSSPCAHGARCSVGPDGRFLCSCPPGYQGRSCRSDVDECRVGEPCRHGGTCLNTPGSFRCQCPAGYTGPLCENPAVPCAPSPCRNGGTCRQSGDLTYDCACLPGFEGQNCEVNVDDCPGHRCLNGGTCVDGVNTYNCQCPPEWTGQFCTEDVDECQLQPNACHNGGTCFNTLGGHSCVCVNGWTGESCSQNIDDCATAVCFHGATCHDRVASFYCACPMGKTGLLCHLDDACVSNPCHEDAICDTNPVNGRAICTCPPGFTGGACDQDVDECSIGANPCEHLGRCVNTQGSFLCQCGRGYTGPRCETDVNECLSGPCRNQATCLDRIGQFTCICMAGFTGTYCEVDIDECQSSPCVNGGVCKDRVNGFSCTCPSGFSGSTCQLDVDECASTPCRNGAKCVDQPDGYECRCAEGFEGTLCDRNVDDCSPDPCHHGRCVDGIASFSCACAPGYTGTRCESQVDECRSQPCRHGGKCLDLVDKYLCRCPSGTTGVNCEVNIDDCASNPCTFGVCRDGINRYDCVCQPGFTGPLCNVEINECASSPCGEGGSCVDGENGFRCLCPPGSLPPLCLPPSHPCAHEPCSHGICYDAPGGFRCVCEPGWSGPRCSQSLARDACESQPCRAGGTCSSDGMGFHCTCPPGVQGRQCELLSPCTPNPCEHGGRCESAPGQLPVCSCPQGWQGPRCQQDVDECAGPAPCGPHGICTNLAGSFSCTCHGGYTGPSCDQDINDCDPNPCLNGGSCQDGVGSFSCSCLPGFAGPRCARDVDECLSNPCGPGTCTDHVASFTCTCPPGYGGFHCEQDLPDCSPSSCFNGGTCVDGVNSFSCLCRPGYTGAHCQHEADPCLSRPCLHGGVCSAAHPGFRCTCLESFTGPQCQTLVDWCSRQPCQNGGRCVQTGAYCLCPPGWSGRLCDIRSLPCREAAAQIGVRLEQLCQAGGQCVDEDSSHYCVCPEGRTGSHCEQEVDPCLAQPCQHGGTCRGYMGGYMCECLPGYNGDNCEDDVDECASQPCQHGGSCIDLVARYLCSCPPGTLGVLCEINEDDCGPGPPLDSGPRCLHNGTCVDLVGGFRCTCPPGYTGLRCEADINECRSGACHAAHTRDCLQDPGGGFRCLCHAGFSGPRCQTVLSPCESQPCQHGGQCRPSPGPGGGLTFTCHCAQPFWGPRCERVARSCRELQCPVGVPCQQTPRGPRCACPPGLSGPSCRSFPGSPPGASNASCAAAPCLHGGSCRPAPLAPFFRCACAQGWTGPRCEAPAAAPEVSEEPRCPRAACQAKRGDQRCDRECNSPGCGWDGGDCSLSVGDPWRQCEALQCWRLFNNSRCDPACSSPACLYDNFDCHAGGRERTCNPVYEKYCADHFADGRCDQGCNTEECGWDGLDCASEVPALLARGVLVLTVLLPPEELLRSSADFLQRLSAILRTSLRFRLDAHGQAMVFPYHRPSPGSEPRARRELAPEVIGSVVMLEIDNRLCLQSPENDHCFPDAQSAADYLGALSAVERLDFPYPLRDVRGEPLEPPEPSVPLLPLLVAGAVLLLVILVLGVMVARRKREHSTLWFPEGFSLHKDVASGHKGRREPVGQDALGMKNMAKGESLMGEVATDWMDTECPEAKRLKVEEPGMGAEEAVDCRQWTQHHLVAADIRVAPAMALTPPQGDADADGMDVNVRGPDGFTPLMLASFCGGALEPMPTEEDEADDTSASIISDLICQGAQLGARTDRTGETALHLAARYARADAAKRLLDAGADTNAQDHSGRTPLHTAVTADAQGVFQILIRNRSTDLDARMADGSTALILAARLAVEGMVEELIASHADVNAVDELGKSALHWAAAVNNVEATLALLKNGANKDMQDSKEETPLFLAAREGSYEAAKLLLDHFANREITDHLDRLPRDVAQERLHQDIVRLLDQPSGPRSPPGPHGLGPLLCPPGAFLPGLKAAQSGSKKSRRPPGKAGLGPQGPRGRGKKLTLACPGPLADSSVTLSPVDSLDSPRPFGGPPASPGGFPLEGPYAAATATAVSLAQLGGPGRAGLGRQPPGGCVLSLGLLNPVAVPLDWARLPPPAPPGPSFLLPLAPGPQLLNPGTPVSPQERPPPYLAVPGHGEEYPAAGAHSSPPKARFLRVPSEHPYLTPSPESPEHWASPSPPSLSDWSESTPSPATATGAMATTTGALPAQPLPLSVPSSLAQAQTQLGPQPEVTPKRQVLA

For the compound `[N-]=[N+]=NCc1ccccc1C[C@@]1(C(=O)NCCN2CCOCC2)N=C(c2ccc(OCCCO)cc2)O[C@@H]1c1ccccc1`, the composite z-score in test [1] is 1.37; in [5], 2.96; in [7], -0.0073; in [8], 0.565; in test [9], 0.65; in [10], -0.0128. Also, the z-score in test [2] is -0.941 (inactive); in [3] it was -3.76 (inactive); in [4] it was 15.8 (active); in test [6] it was -0.304 (inactive).

With `CC(C)[Si](C#Cc1ccccc1)(O[C@H](c1ccccc1)c1cn(Cc2ccccc2)nn1)C(C)C`, the composite z-score was 1.02 in test [1]; 2.04 in test [5]; -0.195 in test [7]; 1.08 in [8]; 1.01 in test [9]; -0.133 in test [10]. Besides, the z-score in test [2] is -1.94 (inactive); in test [3] it was -19.9 (active); in [4], -2.28 (inactive); in test [6] it was 2.14 (inactive).

Consider `CC(C)(C)OC(=O)CC[C@]1(C(=O)N2CCOCC2)COC(c2ccc(OCCCO)cc2)=N1`, for which the composite z-score was 0.786 in test [1]; 3.6 in [5]; 0.0665 in test [7]; -0.778 in [8]; -0.526 in test [9]; 0.94 in test [10]. Further, the z-score is 1.04 (inactive) in [2], 0.487 (inactive) in test [3], 0.911 (inactive) in test [4] and 1.66 (inactive) in [6].

`CC(C)C[C@@H]1NC(=O)[C@H]2C[C@@H](C(=O)O)[C@@H](c3cccc(OCCO)c3)N2C1=O`: the composite z-score worked out at 0.779 in [1]; 2.06 in test [5]; 0.276 in [7]; 0.492 in test [8]; 0.632 in test [9]; 0.0588 in test [10]. Also, the z-score in [2] is 0.395 (inactive); in test [3], -0.907 (inactive); in test [4] it was -0.529 (inactive); in [6], 0.767 (inactive).

As for `COC(=O)[C@@]1(Cc2ccc(F)cc2)[C@H]2c3cc(C(=O)N(C)C)n(Cc4ccsc4Br)c3C[C@H]2CN1C(=O)c1ccccc1`, the composite z-score is -0.291 in test [1]; 3.64 in [5]; 1.38 in test [7]; -0.322 in [8]; 1.08 in [9]; 1.06 in [10]. For the same compound, the z-score in test [2] was 0.232 (inactive); in [3], 0.168 (inactive); in test [4], 1.37 (inactive); in test [6], -1.32 (inactive).

For `CCCCCN1CC=CC23O[C@@H]4/C=C\CCCOC(=O)C4[C@H]2C(=O)N(CCCCCO)[C@@H]3C1=O` (stereo not given in full), the composite z-score was -0.409 in test [1]; -2.15 in test [5]; -0.159 in test [7]; -0.636 in test [8]; -0.0581 in [9]; -0.175 in test [10]. In addition, the z-score was -0.557 (inactive) in test [2], -0.383 (inactive) in [3], -1.39 (inactive) in test [4] and 1.62 (inactive) in [6].

As for `C=CCOC(=O)[C@@H]1[C@H]2C(=O)O[C@H](c3ccccc3)[C@H](c3ccccc3)N2[C@H](c2ccc(OCCOC(=O)[C@H]3C[C@H]4C(=O)N[C@@H](CCCCN(C)C)C(=O)N4[C@H]3c3cccc(OCCO)c3)cc2)[C@@]12C(=O)Nc1ccccc12`, the composite z-score in test [1] is 0.831; in test [5] it was 0.729; in [7] it was 0.0897; in [8], 0.221; in test [9], -0.414; in [10], -0.0039. Also, the z-score in test [2] is -0.292 (inactive); in test [3], 1.12 (inactive); in [4], 0.171 (inactive); in test [6] it was -0.0426 (inactive).

For the compound `COc1cc(CO)cc(I)c1O[C@H]1C=C(C(=O)NCCO)C[C@@H](N(CCN2CCOCC2)C(=O)C2CCCO2)[C@@H]1O` (stereo not given in full), the composite z-score in [1] was -0.15; in [5], 0.206; in [7] it was -0.172; in [8], 0.34; in [9], -0.204; in test [10], -0.0106. The z-score in test [2] was 0.383 (inactive); in test [3], -0.455 (inactive); in test [4] it was 0.0665 (inactive); in test [6] it was 2.54 (inactive).

In the case of `COc1cc(Cc2cc3c(c(CCc4ccccc4)n2)[Si](C(C)C)(C(C)C)O[C@H]3c2ccccc2)cc(OC)c1OC`, the composite z-score in [1] is -0.651; in test [5], -0.355; in test [7], -0.0284; in [8] it was -0.288; in test [9] it was -0.446; in [10], -0.129. The z-score was -2.28 (inactive) in test [2], -19.9 (active) in [3], -0.549 (inactive) in test [4] and -0.637 (inactive) in [6].

`C=CCNC(=O)[C@@H]1[C@H]2C(=O)O[C@H](c3ccccc3)[C@H](c3ccccc3)N2[C@H](c2ccc(O)cc2)[C@@]12C(=O)Nc1ccc(C#CC3=CCCCC3)cc12`: the composite z-score in test [1] was 1.55; in [5] it was 2.93; in test [7], -0.162; in test [8] it was 1.03; in [9] it was 1.05; in [10], 0.392. Moreover, the z-score in test [2] is 1.03 (inactive); in test [3] it was 0.185 (inactive); in [4], 1.74 (inactive); in test [6] it was -0.43 (inactive).

As to `CC[C@H]1C2=C3C(CC[C@H]4C(OCc5ccc(F)cc5C(F)(F)F)OC[C@](C)([C@@H]34)N(C(=O)OC(C)(C)C)C2)C(COC(C)=O)C1COC(C)=O` (stereo not given in full), the composite z-score in [1] is 0.454; in [5] it was 2.89; in test [7], 0.0909; in [8], 0.539; in [9], 1.13; in test [10], 0.0507. Moreover, the z-score in [2] was -0.284 (inactive); in test [3], 0.387 (inactive); in test [4] it was 1.46 (inactive); in [6], -1.31 (inactive).

`CCCCC(=C=CC[C@H](O)c1cccc(OCCO)c1)C[C@H](O)c1cc(Cl)cc(Cl)c1O`: the composite z-score in test [1] was 1.53; in test [5], 1.81; in test [7], 0.206; in test [8], 0.999; in test [9] it was 0.883; in test [10], -0.112. Moreover, the z-score in [2] was 0.59 (inactive); in [3], -1.71 (inactive); in test [4] it was 0.102 (inactive); in test [6], 0.206 (inactive).

For the compound `COc1ccc([Si](C)(C)[C@H]2[C@H](CC(=O)N3CCC[C@H]3CO)O[C@@]3(C(=O)N(C)c4ccccc43)[C@@H]2C)cc1`, the composite z-score in test [1] was 0.969; in test [5], 0.757; in test [7] it was -0.0258; in [8] it was 1.85; in test [9] it was 0.207; in test [10] it was -0.151. The z-score in test [2] was -0.42 (inactive); in test [3], -0.134 (inactive); in [4], -0.401 (inactive); in test [6], -0.735 (inactive).

Take `COc1ccc(C(O)C2C=CC3C(=O)N(C)C(=O)C3N2Nc2ccccc2)cc1` (stereo not given): the composite z-score in [1] is 1.29; in test [5] it was 3.3; in [7], 0.156; in test [8], -0.357; in test [9], 1.06; in [10], 0.147. The z-score in [2] was -0.0991 (inactive); in test [3], -0.546 (inactive); in test [4], 0.695 (inactive); in test [6], -0.238 (inactive).
